Results taken from PubChem BioAssay AID504905 (The Scripps Research Institute Molecular Screening Center, 2011).
The list shows a part of the results. Values without a mark were called inactive. Active and inactive are the calls of the source. No stated cut-off is given here; in the data, active means activation above about 17%; inactive means the rest.

Molecular target: 5-hydroxytryptamine receptor 5A (Homo sapiens) (UniProt P47898)
Experiment: activation of human 5-HT5A receptor – cell-based, luminescence, counter-screen for OPRM1-OPRD1 heterodimer agonist project (AID 504905);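 further: 0% = vehicle-treated cells and 100% = reference agonist response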
Settings: HTR5A agonist counterscreen, at 9.3 µM, hits give high values

5-hydroxytryptamine receptor 5A (Homo sapiens), sequence (P47898 whole entry, looked up): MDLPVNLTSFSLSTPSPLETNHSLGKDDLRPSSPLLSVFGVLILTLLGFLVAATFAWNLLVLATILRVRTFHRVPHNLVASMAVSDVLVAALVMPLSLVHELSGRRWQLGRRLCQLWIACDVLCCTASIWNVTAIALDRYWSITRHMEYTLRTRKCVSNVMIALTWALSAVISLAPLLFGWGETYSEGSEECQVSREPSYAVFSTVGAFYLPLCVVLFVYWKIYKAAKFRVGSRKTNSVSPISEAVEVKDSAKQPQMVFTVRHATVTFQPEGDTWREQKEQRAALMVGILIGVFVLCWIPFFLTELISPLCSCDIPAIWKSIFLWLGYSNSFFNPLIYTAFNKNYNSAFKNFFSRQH

SMILES | activation
CN1CCN(c2ccc([N+](=O)[O-])c(Sc3nc4ccccc4[nH]3)c2)CC1 | -0.05%
O=C1N/C(=C/c2cccs2)C(=O)N1Cc1ccc(F)cc1 | 27.5% (active)
COc1cc(/C=N/NC(=O)Nc2ccccc2)ccc1OCCOc1ccccc1C | 10.4%
CCc1ccc(C(CNc2nc(C(F)(F)F)nc3ccccc23)N(C)C)cc1 (stereo unspecified) | -2.05%
O=C(Nc1ccc(OC(F)(F)F)cc1)c1ccc2c(c1)no[n+]2[O-] | 1.96%
O=C(NCc1cn2ccsc2n1)Nc1ccc(Cl)cc1 | -5.53%
CC(c1cccnc1)N(CCN(C)C)C(=O)Nc1ccc(Cl)c(Cl)c1 (stereo unspecified) | -6.75%
COc1cc(C(=O)OC(C)C(=O)NCC2CCCCC2)cc(NC(=O)c2ccco2)c1OC (stereo unspecified) | -2.12%
CN(C)C(CNC(=O)c1ccc(S(=O)(=O)NCc2ccco2)cc1)c1ccccc1 (stereo unspecified) | 4.56%
O=C(NC1=CC(=O)c2ccccc2C1=O)c1ccccc1 | 3.59%
Cc1ccc(OCC(=O)Nc2ccc(NC(=O)c3cccs3)cc2)c(C)c1 | 8.16%
COc1ccc(-n2nnnc2-c2nc3ccccc3s2)cc1 | 4.69%
N#C/C(=C(/O)COC(=O)COc1ccc(Cl)cc1)c1nc2ccccc2[nH]1 | 9.3%
COc1ccc(SC[C@H](Cc2ccccc2)N2CCN(CCc3ccccc3)CCC2=O)cc1 | -1.8%
Clc1ccc(COn2c(-c3ccc(Cl)cc3Cl)nc3ncccc32)cc1 | 0.23%
CN(CC(=O)Nc1ccc(Cl)cc1)C(=O)c1ccc(COc2ccccc2)cc1 | 5.21%
Cc1cc(C)cc(C(=O)N(CCc2ccccc2)C2=CC3CCC(C2)N3C)c1 (stereo unspecified) | -1.9%
COc1ccc(C(CNCC(=O)Nc2ccccc2F)N(C)C)cc1 (stereo unspecified) | 5.09%
COc1cccc(/C=N/Nc2cc(C)nc(-c3ccccc3O)n2)c1O | 0.01%
COc1ccccc1C(CNC(=O)c1ccc(C)c(S(=O)(=O)N2CCCCC2)c1)N(C)C (stereo unspecified) | 0.79%
CN(C)CCCN(C(=O)c1ccc(S(=O)(=O)N2CCCc3ccccc32)cc1)c1nc2ccc(F)cc2s1 | 7.49%
